Screening data from PubChem.
Only some compounds are listed: those with a hit (about 0.88% of all), similar ones and a draw of the others.
MBNL1-CUG inh = qHTS Assay for Inhibitors of MBNL1-poly(CUG) RNA binding; Potency, µM (series often up to 57.5 µM), for inactives: at the top dose activity change, negative = inhibition, usual class: inhibitors; 280,000 tested, 0.036% active; TR-FRET MBNL1-His/biotin-(CUG)12 binding, 665/545 ratio; Muscleblind-like protein 1 (Homo sapiens), Q9NR56; active means well fitted inhibition curve with a large enough effect in the signal ratio, with a control signal flat, not every such curve was filed as active; inconclusive means small, poorly fitted or top-dose-only effect, or effect the other way, or a change in a side signal; inactive means no such curve, though single readings can be large or run the other way; the % refers to the signal ratio; further: potency means the concentration at half of the fitted maximal effect; on the % scale 0 is the no-effect control and ±100 the full control effect
Target sequence (Q9NR56 whole entry, looked up): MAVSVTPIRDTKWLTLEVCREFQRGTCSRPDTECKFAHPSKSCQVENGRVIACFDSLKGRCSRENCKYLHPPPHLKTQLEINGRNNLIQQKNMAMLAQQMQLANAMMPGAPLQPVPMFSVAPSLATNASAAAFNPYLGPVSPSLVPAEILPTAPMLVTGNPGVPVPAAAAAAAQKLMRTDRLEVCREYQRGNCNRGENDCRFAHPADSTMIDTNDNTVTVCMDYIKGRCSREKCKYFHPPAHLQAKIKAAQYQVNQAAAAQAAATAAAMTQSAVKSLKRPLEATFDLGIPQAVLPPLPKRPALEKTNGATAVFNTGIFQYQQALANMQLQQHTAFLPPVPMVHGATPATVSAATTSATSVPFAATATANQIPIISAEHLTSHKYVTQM
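MBNL1-His + Biotin-(CUG)12, cpd titration 92 nM–58 uM; Tb anti-His Ab 0.055 ng/ul, SA-XL665 5 nM (final); 60 min RT; ratiometric 665/545 nm, Ex 340 nm; normalized to buffer and full-complex controls.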
Epigenetic reg = Quantitative High-Throughput Screen for Regulators of Epigenetic Control | murine LDR cells, GFP reporter derepression, 30 h | Potency, µM (series often up to 53.9 µM), without a hit: top-dose GFP activation, most hits filed as activators | 280,000 tested, 0.2% active | AID 1865, 2009; further: potency means the concentration at half of the fitted maximal effect; % of control where 0% means no effect; nearly all actives have a fitted effect of over 60% in size
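GFP-positive cell count by laser-scanning cytometry (objects 20–120 um) after 30 h, 37 C compound exposure of murine LDR cells; reporter is CMV-GFP integrated at a silenced locus, inducible by HDAC or DNMT inhibitors.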
TRHR agonist = qHTS for Small Molecule Agonists and Allosteric Enhancers of Human TRH Receptor: Primary Screen for Agonists; Thyrotropin-releasing hormone receptor (Homo sapiens), P34981; TRHR cells, calcium flux fluo-8, FDSS agonist mode; activation, % at 2 µM; 360,000 tested, 0.18% active; AID 493084, 2011; in the data active means activation above about 30%; further: 0% is about no effect
Target sequence (P34981 whole entry, looked up): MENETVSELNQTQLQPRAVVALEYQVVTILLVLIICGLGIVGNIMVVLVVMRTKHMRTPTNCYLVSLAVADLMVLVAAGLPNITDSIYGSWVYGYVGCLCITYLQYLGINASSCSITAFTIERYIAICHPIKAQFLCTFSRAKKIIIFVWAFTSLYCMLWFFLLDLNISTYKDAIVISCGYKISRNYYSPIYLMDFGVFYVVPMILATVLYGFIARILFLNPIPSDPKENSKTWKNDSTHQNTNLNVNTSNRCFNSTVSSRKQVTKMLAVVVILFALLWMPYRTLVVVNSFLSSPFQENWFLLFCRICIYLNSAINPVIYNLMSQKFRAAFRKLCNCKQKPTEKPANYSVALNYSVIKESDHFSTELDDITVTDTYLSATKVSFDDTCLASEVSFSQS
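TRHR-expressing cells, plated overnight in medium with 10% serum, were loaded with fluo-8 calcium dye at room temperature. After a 10 s baseline, library compound was pin-added and calcium release was recorded kinetically (ex 480/em 530) as agonist response.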
CBFb-RUNX1 inh = qHTS Assay for Compounds Blocking the Interaction Between CBF-beta and RUNX1 for the Treatment of Acute Myeloid Leukemia; 230,000 tested, under 10 active; AID 1477, 2009; Runt-related transcription factor 1 (Homo sapiens) + Core-binding factor subunit beta …; AlphaScreen CBFb-His/RUNX1-biotin binding, biochemical; Potency, µM (top dose mostly 59.8 µM), without a hit: at the highest dose activity, negative = inhibition, actives largely listed as inhibitors; further: % of control where 0% means no effect
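Compounds were screened at multiple concentrations against a preformed CBF-beta(His)/RUNX1(biotin) complex (30 nM of each) for 15 min at room temperature, followed by 90 min with nickel and streptavidin beads and AlphaScreen reading.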
IL2 activator = qHTS of IL-2 Activators | 360,000 tested, 0.065% active | IL-2 activation reporter assay, cell-based qHTS; stimulated with anti-CD3/CD4/CD28 beads; in transgenic mouse T cells | activation, % (series mostly up to about 46 µM); in the data active means activation above about 50%; inconclusive means mostly about 30% to 49%; further: 0% is about no effect
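EGFP and DsRed fluorescence is measured by plate cytometry in unstimulated transgenic mouse T cells exposed to compound for 60 minutes, then stimulated 18 hours at 37 degrees C with anti-CD3/anti-CD4 beads plus anti-CD28.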
TRHR PAM = qHTS for Small Molecule Agonists and Allosteric Enhancers of Human TRH Receptor: Primary Screen for Enhancers; Thyrotropin-releasing hormone receptor (Homo sapiens), P34981; TRHR cells, fluo-8 calcium fluorescence, EC20 TRH enhancement; enhancement, % at 2 µM; 360,000 tested, 0.66% active; in the data active means enhancement above about 30%; further: 0% is about no effect
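Enhancer read-out: after compound pinning and an initial kinetic agonist-mode read, an EC20 of TRH (10 nM final) was injected and fluo-8 calcium signal (Ex 480/Em 530) followed at 1 s/cycle for 100 cycles in TRHR-expressing cells.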
Numbers without * were called inactive; ? = inconclusive; nt = not tested or not shown; ! = not confirmed by another sample; [ ] = another dose, or the depositor's remark. Unless noted, the call rests on the fitted dose curve; in most records, active means well fitted curve in the direction sought with a large enough effect; inconclusive means small, poorly fitted or top-dose-only effect, or another doubt; inactive means no such curve, though single readings can be large; an effect the other way counts as inactive or inconclusive.

SMILES | MBNL1-CUG inh | Epigenetic reg | TRHR agonist | CBFb-RUNX1 inh | IL2 activator | TRHR PAM
O=C(O)Cn1cc(/C=c2/sc3nc4ccccc4n3c2=O)c2ccccc21 | ? | 9% | 1 | -2% | 166* | -4
O=C(NCCCN1CCN(c2ccccc2)CC1)c1nnc(Cc2ccc(F)cc2)o1 | nt | 4% | 0 | nt | nt | -2
COc1ccc(NC(=O)Cn2c(=O)n(Cc3ccco3)c(=O)c3sc4ccccc4c32)cc1OC | nt | -4% | 0 | nt | nt | -4
CN1CCc2sc(NC(=O)Cc3ccccc3)c(C(=O)Nc3ccc(Cl)cc3)c2C1 | nt | nt | 1 | nt | nt | 3
O=c1oc2c(CN3CCCCC3)c(O)ccc2cc1-c1nc2ccccc2[nH]1 | ? | 3% | 261* | 8% | 1 | 40*
CCCCOc1ccc(C(=O)NC(=S)Nc2ccc(CN3CCOCC3)cc2)cc1 | -7%[11.5 µM] | -5% | 0 | -2% | -1 | 32*
CC(=O)N1C(c2ccccc2O)C[C@]2(C)CC(=O)NC12 (stereo partly specified) | -5% | 1% | 1 | 2% | 2 | 36*
COc1cc(/C=C(\C#N)c2ccccn2)cc(OC)c1O | 8% | 0% | 47* | 10% | 7 | 5
Cc1cccc(C)c1NC(=O)CN(C)CC(=O)Nc1cc(Cl)ccc1C#N | -9% | -1% | 0 | -1% | -2 | 34*
C(=C\c1ccco1)/C1=NN(c2ccccc2)C(c2ccco2)C1 (stereo unspecified) | 32% | ? | 10 | ? | 0 | -2
COc1ccc(C(CC(=O)O)NC(=O)C2CCCCC2)cc1 (stereo unspecified) | -3% | -4% | 0 | 5% | -3 | 39*
O=C(O)COc1ccccc1/C=N/NC(=O)Cc1csc(Nc2cccc(C(F)(F)F)c2)n1 | -1% | 0% | 1 | -3% | 2 | 36*
Cc1cc(C)cc(NC(=O)c2cc(S(=O)(=O)N3CCC(C)CC3)cn2C)c1 | nt | 4% | 0 | nt | nt | 0
CC(C)(C)OC(=O)NC(Cc1ccccc1)C(=O)NC1COC2CC(n3ccc(=O)[nH]c3=O)OC12 (stereo unspecified) | nt | nt | nt | -1% | nt | nt
CC1=C/C(=N\NC(=S)NCc2ccccc2)CC1 | -2% | 13µM* | -1 | 16% | -1 | -2
CCc1nc(=O)c(-c2ccccc2)c(C)n1-c1ccccc1 | 0% | nt | 0 | nt | 1 | 37*
Cc1ccc(C)c(OCc2cc(C(=O)NC3CCN(Cc4ccccc4)CC3)no2)c1 | 7% | nt | 2 | nt | -5 | 7
O=C(O)c1cccc(-c2ccc(/C=N/Nc3ccc([N+](=O)[O-])cc3)o2)c1 | ? | 5% | 70* | -5% | 1 | 14
CCN(CC)c1ccc(/C=C(\C#N)c2nc(-c3cccs3)c(NC(C)=O)s2)cc1 | 31% | 1.6µM* | 64* | -22% | nt | 9
C=CCOC(/C=C/c1ccccc1)CC (stereo unspecified) | nt | nt | nt | 11% | nt | nt
O=C(/C=C/c1ccc(F)cc1)NC(=S)N1CCOCC1 | ? | 11% | 0 | 1% | -4 | 37*
Cc1occc1C(=O)N/N=C/c1ccc(-c2ccccc2)cc1 | -2% | nt | 1 | nt | 0 | 7
c1cc(C2CCN(Cc3nc(-c4ccc5c(c4)OCO5)no3)CC2)ccn1 | -9% | 5% | 1 | 4% | -1 | 35*
COc1ccc(-c2ccc(OC)c(C3C4C=CCC(C)C4C(=O)N3Cc3ccccc3)c2)cc1 (stereo unspecified) | nt | nt | nt | 7% | nt | nt
CCOc1ccc(NC(=O)c2sc3nc4c(cc3c2N)CN(Cc2ccccc2)CC4)cc1 | nt | 16µM* | 0 | nt | nt | -1
SMILES | MBNL1-CUG inh | Epigenetic reg | TRHR agonist | CBFb-RUNX1 inh | IL2 activator | TRHR PAM
CN(C)c1ccc(/C=C/c2nc3ccccc3c(=O)n2-c2ccc(C(=O)O)cc2)cc1 | ? | nt | 121* | nt | 3 | 30*
COc1cccc(N2CCN(C(=O)Cn3ncc4c3-c3ccccc3OC4)CC2)c1 | nt | 0% | 0 | nt | nt | 1
Cc1ccc(NC(=O)C2CCCN(c3nnc(-n4c(C)ccc4C)s3)C2)cc1Cl (stereo unspecified) | nt | -6% | -1 | nt | nt | 7
COc1ccccc1CNC(=O)C1CCCN(S(=O)(=O)c2cccs2)C1 (stereo unspecified) | -4% | nt | 0 | nt | 1 | 40*
CC(=O)Nc1sc(N/N=C\c2ccc(O)cc2)nc1-c1cccs1 | ? | 3% | 0 | -6% | 0 | -3
COc1ccc(CNc2ncc(-c3ccc(F)cc3)n2C)cc1OC | -10% | nt | 1 | nt | 0 | 25
Cc1cc(C(=O)COC(=O)c2ccccc2O)c(C)n1CC1CCCO1 (stereo unspecified) | nt | nt | 0 | nt | 0 | 3
O=C(NCc1ccco1)c1ccc2snnc2c1 | 11% | 1% | 0 | -1% | 0 | 32*
Fc1ccc(Br)cc1C1C=C(c2ccc(Br)s2)Nc2ncnn21 (stereo unspecified) | 126% | -1% | 2 | -3% | 0 | -4
CCc1ccccc1Nc1sc(C(=O)c2ccccc2)c(N)c1S(=O)(=O)c1ccccc1 | nt | -3% | -2 | nt | nt | 4
N#C/C(=C\c1ccc(-c2ccccc2C(=O)O)o1)c1nc2ccccc2[nH]1 | 6% | 0% | 46*! | nt | 3 | 0
CN1/C(=C\C=C(/C#N)C(=O)Nc2ccccc2F)C(C)(C)c2ccccc21 | nt | ? | 114* | 20% | 23 | 19
CC(C)c1nnc(NC(=O)c2nc(S(=O)(=O)Cc3ccccc3F)ncc2Cl)s1 | 15% | nt | 0 | nt | -4 | 2
O=[S+]([O-])(c1ccc2c(c1)OCCO2)N1CCN([S+](=O)([O-])c2ccc(F)cc2Cl)CC1 | nt | nt | 0 | nt | nt | -1
Cn1c2cc(Br)sc2c2cnn(Cc3ccccc3F)c(=O)c21 | nt | nt | -1 | nt | nt | -2
Cc1ccccc1N(C(=O)c1csnn1)C(C(=O)NC1CCCCC1)c1ccncc1 (stereo unspecified) | -3% | nt | -1 | nt | 0 | 32*
CCOc1ccc(NC(=O)CSc2nnc3c(C)cc4ccccc4n23)cc1 | nt | -1% | -1 | nt | nt | 3
CC(C)(C)CN1CCNC(=O)C1CC(=O)NCCc1ccccc1F (stereo unspecified) | 3% | -2% | 1 | 4% | 0 | 31*
COC(=O)c1c(NC(C)=O)sc2c1CCCCC2 | nt | -1% | 0 | -2% | 1 | -2
O=C(CSc1nnc(Cc2ccccc2)n1-c1ccccc1)NNC(=O)Cc1ccccc1 | 4% | -1% | 0 | 5% | -5 | 31*
COc1cc(/C=C2\SC(=S)N(NC(=O)c3cccnc3)C2=O)ccc1O | ? | 0% | 13 | -9% | 1 | 1
Cc1cc2c(s1)c1cnn(Cc3c(F)c(F)c(C)c(F)c3F)c(=O)c1n2C | nt | nt | 0 | nt | nt | 1
